PubChem BioAssay (NCATS)
Results filed as inconclusive are left out. Active and inactive are the calls of the source. Unless noted, the call rests on the fitted dose curve; in most records, active means well fitted curve in the direction sought with a large enough effect; inconclusive means small, poorly fitted or top-dose-only effect, or another doubt; inactive means no such curve, though single readings can be large; an effect the other way counts as inactive or inconclusive.

What was measured:
[1] = qHTS assay for measurement of the activity of small molecule inhibitors on Zika virus induced Caspase-3 activity in human astrocytoma cells (AID 1224859); further: potency means the concentration at half of the fitted maximal effect
Outline: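 In SNB-19 cells plated at 250 cells/well and grown 16-20 h, compounds were applied 1 h before ZIKV (2 FFU/cell). Six hours later caspase-3/7 luminescence was recorded.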

[2] = Natriuretic polypeptide receptor (hNpr1) antagonism - Pilot counterscreen GloSensor control cell line (AID 1347045; calls by dose curve; further: potency means the concentration at half of the fitted maximal effect)
Outline: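 The SNP-driven cGMP luminescence signal (50 uM, 20 min, room temperature) was measured in GloSensor HEK293 control cells. Compounds were tested as a LOPAC titration series and preincubated for 30-50 min.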

[3] = target: Atrial natriuretic peptide receptor 1 (Homo sapiens) (UniProt P16066); assay: Natriuretic polypeptide receptor (hNpr1) antagonism - Pilot screen (AID 1347049; calls by dose curve;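 further: HEK293 cells with hNpr1 and GloSensor cGMP luciferase stimulated by 0.1 nM hNppA; agonist-evoked cGMP luminescence read 20 min after hNppA addition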; further: potency means the concentration at half of the fitted maximal effect)
Sequence of Atrial natriuretic peptide receptor 1 (Homo sapiens) (P16066 whole entry, looked up): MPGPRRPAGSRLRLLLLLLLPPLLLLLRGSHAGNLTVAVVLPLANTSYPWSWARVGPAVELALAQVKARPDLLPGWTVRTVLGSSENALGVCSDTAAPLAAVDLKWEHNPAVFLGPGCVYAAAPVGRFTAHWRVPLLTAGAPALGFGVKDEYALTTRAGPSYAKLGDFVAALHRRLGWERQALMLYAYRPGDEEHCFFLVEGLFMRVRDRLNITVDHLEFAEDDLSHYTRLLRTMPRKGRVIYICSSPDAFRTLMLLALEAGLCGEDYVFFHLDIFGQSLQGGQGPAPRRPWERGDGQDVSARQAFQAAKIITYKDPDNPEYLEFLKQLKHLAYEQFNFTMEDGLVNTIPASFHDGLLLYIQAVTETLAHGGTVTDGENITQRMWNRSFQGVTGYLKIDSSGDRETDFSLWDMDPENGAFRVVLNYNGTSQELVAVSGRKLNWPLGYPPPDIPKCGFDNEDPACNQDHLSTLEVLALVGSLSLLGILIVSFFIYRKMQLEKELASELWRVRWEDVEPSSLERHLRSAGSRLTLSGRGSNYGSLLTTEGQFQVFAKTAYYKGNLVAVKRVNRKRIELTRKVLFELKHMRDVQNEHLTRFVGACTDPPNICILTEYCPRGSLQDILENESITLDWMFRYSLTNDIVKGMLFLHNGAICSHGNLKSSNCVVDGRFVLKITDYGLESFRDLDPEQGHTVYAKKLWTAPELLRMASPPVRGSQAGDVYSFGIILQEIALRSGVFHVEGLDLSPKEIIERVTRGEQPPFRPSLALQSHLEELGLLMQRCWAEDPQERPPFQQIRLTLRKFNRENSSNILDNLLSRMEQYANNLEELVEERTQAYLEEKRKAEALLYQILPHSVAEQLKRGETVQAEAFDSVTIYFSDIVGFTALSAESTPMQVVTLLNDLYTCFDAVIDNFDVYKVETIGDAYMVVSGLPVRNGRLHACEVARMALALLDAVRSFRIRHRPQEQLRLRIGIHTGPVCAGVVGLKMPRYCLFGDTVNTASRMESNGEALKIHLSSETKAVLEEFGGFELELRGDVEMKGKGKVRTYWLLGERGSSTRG
Outline: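 Cells expressing receptor plus cGMP biosensor are seeded and incubated overnight at 37C, then loaded with GloSensor reagent (2% final) at room temperature for 2 h. Library compounds go on for 30 min. A pre-read precedes agonist (hNppA, 0.1 nM final) and a 20-min readout.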

[4] = target: Atrial natriuretic peptide receptor 2 (Homo sapiens) (UniProt P20594); assay: Natriuretic polypeptide receptor (hNpr2) antagonism - Pilot subtype selectivity assay (AID 1347050; calls by dose curve; further: potency means the concentration at half of the fitted maximal effect)
Sequence of Atrial natriuretic peptide receptor 2 (Homo sapiens) (P20594 whole entry, looked up): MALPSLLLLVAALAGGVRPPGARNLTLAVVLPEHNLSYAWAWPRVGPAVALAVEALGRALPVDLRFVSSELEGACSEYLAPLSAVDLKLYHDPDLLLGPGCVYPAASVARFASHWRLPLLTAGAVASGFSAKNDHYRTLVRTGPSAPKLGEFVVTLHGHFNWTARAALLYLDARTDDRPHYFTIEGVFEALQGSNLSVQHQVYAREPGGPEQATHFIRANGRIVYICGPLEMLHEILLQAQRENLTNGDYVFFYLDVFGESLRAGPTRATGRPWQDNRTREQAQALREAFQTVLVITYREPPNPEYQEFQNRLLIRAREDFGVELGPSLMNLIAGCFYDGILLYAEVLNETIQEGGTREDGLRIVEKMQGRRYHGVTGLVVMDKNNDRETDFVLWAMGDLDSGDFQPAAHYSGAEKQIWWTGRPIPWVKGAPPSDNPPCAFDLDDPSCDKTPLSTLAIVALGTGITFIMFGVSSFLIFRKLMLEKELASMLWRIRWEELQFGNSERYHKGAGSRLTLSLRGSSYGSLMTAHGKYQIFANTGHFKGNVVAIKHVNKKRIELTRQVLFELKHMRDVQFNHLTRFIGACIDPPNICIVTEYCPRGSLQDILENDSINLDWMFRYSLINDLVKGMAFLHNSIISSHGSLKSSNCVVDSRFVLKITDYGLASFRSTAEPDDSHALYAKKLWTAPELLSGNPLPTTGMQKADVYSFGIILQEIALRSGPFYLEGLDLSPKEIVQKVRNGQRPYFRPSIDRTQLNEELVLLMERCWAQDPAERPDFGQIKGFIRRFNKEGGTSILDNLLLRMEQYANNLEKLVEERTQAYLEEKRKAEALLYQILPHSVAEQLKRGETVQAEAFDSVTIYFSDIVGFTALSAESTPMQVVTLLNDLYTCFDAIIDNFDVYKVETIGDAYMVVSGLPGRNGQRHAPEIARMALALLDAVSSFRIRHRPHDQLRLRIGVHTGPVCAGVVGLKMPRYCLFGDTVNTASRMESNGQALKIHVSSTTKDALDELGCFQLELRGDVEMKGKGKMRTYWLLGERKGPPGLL
Outline: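 Read-out: GloSensor luminescence (CCD imager), baseline vs post-stimulation. HEK293 cells expressing hNpr2; compounds pre-incubated 30-50 min at ambient temperature; hNppC 1 nM final, 20 min.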

[5] = target: T1, Tyrosine-protein phosphatase non-receptor type substrate 1 (Homo sapiens) + Leukocyte surface antigen CD47 (Homo sapiens) (UniProt P78324+Q08722); assay: CD47-SIRPalpha protein protein interaction - LANCE assay qHTS validation (AID 1347057; active means well fitted curve in the direction sought with a large enough effect in the signal ratio, with a control signal flat, not every such curve was filed as active; the % refers to the signal ratio; further: series mostly up to about 38 µM)
T1 sequence (P78324 whole entry, looked up, the tested form may be a part): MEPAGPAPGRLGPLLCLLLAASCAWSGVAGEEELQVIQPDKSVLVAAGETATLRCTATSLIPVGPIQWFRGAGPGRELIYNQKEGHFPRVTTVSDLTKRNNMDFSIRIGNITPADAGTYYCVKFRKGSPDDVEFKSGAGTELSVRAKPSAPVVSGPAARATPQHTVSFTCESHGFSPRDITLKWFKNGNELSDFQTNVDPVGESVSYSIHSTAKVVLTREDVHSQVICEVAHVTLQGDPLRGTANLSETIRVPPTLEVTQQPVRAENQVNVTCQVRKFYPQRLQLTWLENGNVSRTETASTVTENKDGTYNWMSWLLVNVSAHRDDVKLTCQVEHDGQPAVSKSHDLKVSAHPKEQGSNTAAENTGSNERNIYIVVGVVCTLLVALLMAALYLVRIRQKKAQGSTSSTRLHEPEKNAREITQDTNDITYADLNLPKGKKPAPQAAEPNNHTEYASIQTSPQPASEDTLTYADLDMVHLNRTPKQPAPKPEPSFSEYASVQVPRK
T1 sequence (Q08722 whole entry, looked up, the tested form may be a part): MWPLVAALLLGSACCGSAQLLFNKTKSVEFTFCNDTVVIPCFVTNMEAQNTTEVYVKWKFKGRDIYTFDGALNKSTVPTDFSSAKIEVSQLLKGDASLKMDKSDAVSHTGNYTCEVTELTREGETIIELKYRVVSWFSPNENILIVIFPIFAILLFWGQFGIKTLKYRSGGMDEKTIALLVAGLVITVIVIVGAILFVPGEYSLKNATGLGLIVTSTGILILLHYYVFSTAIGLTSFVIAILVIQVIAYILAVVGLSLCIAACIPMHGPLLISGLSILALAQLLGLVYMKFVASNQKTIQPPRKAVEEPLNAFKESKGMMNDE
Outline: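 Inhibition of soluble CD47/SIRPalpha ectodomain association by titrated compounds, measured as 665/615 nm time-resolved FRET ratio after sequential 30 min room-temperature incubations.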

[6] = target: Parathyroid hormone/parathyroid hormone-related peptide receptor (Homo sapiens) (UniProt Q03431); assay: qHTS for PTHR1 Agonists: Optimization Screen against the NCGC LOPAC library (AID 1347079);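 further: GloSensor cAMP luminescence in HEK-293 GP2 cells expressing human PTHR1 with IBMX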; further: potency means the concentration at half of the fitted maximal effect
Sequence of Parathyroid hormone/parathyroid hormone-related peptide receptor (Homo sapiens) (Q03431 whole entry, looked up): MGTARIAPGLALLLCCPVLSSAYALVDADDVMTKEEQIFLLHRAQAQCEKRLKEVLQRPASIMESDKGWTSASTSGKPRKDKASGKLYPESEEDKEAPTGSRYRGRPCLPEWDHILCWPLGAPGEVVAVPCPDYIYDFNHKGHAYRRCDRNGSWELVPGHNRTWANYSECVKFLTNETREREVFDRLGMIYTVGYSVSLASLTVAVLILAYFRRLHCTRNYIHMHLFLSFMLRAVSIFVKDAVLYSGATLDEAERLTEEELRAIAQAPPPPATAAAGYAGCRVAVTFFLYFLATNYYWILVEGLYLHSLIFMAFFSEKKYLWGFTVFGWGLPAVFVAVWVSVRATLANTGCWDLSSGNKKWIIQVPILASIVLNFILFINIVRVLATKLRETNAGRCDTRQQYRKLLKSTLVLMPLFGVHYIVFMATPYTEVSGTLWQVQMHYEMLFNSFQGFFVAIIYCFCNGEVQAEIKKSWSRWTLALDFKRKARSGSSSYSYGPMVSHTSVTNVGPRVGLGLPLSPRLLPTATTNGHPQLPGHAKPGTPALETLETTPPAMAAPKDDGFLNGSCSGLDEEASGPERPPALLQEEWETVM
Outline: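 Signal increase flags agonism. GP2 cells, derived from HEK-293, express human PTHR1 and a GloSensor cAMP construct.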

[7] = P-glycoprotein substrates identified in KB-3-1 adenocarcinoma cell line, qHTS therapeutic library screen (AID 1346986); further: nearly all actives have a fitted effect of over 60% in size;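 further: potency means the concentration at half of the fitted maximal effect; potency is for cytotoxicity meaning loss of cell viability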
Outline: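 Using luminescence to quantify ATP, parental and P-gp-overexpressing KB cells were compared after 72 h compound titration. KB-8-5-11 was also run with the P-gp inhibitor tariquidar.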

[8] = P-glycoprotein substrates identified in KB-8-5-11 adenocarcinoma cell line, qHTS therapeutic library screen (AID 1346987); further: nearly all actives have a fitted effect of over 65% in size; further: potency means the concentration at half of the fitted maximal effect
Outline: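 Human cervical adenocarcinoma KB-8-5-11 cells, selected in colchicine to over-express P-gp and assayed without it, were exposed for 72 h to titrated compounds. An ATP-based luminescent viability signal gave AC50.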

[9] = NS1 protein of Zika virus - qHTS assay to identify small molecule inhibitors in human HEK 293 cells (AID 1347053); further: series mostly up to about 46 µM; nearly all actives have a fitted effect of over 55% in size
Outline: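 Compound-treated (1 h pre-infection) HEK 293 cells infected with ZIKV MR766, MOI = 0.5; after 24 h at 37 C, NS1 read by TR-FRET; data normalized to uninfected and infected controls.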

[10] = qHTS of pediatric cancer cell lines to identify multiple opportunities for drug repurposing: Primary screen for TC32 cells (AID 1347089); further: nearly all actives have a fitted effect of over 60% in size
Outline: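 qHTS, TC32, 48 h drug treatment, CellTiter-Glo luminescence as a proxy for metabolically active cells; primary top concentration 46 µM (MIPE 11-pt, NPC 8-pt); confirmatory 11-pt.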

[11] = target: T1, Tyrosine-protein phosphatase non-receptor type substrate 1 (Homo sapiens) + Leukocyte surface antigen CD47 (Homo sapiens); assay: CD47-SIRPalpha protein protein interaction - HTRF assay qHTS validation (AID 1347058; active means well fitted curve in the direction sought with a large enough effect in the signal ratio, not every such curve was filed as active; the % refers to the signal ratio; further: series mostly up to about 38 µM)
Outline: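 Soluble extracellular domains (6His-CD47, Avi-tag-biotinylated SIRPalpha) in PBS pH 7.4 with 0.05% IGEPAL CA-630. Compounds were preincubated 30 min at RT with CD47 and anti-His-Eu, then SIRPalpha and SAV-XL665 were added. TR-FRET 665/615 ratio.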

[12] = target: T1, Tyrosine-protein phosphatase non-receptor type substrate 1 (Homo sapiens) + Leukocyte surface antigen CD47 (Homo sapiens); assay: CD47-SIRPalpha protein protein interaction - Alpha assay qHTS validation (AID 1347059);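 further: bead proximity luminescence from CD47 binding SIRPalpha after compound preincubation with SIRPalpha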
Outline: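 In PBS (pH 7.4) with 0.05% IGEPAL CA-630, compound is preincubated with biotin-Avi-SIRPalpha ectodomain before His-CD47 ectodomain and affinity beads are added. Light-protected room-temperature incubations; AlphaScreen readout.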

[13] = qHTS of pediatric cancer cell lines to identify multiple opportunities for drug repurposing: Primary screen for DAOY cells (AID 1347090); further: potency means the concentration at half of the fitted maximal effect; nearly all actives have a fitted effect of over 55% in size
Outline: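 Eight- or eleven-point concentration series, 48 h treatment at 37 degrees C in growth media; readout CellTiter-Glo luminescence. Potency and efficacy were taken from the concentration-response curves.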

Measured: Potency

O=[N+]([O-])c1ccc2c(c1)S(=O)(=O)C=C2
active: [2] 9.27 µM | [3] 10.7 µM | [4] 5.85 µM
inactive: [1] | [5] | [6]

O=C(O)CC1CC(c2ccccc2)=NO1 (centres undefined)
inactive: [1] | [7] | [2] | [4]
active: [6] 10.6 µM

COC(=O)C1=C(C)NC(C)=C(C(=O)OCC(C)=O)C1c1ccccc1[N+](=O)[O-] (centres undefined)
active: [8] 7.31 µM
inactive: [1] | [9] | [10]

OC[C@H]1O[C@@H](n2cnc3c(NC4CCCC4)ncnc32)[C@H](O)[C@@H]1O
inactive: [1] | [2] | [3] | [4] | [9] | [5] | [11] | [12] | [6]

CC(=O)/C=C1\C(=O)N(C)c2ccccc21
active: [2] 9.27 µM | [3] 16.9 µM | [4] 14.7 µM
inactive: [1] | [5] | [6]

O=C(O)CC[C@@H](C(=O)O)N1C(=O)c2ccccc2C1=O
inactive: [1] | [2] | [3] | [4] | [9] | [5] | [11] | [12] | [6]

CCCC1(C)C(C#N)(C#N)C1(C#N)C#N
active: [2] 5.85 µM | [3] 8.49 µM | [4] 4.65 µM
inactive: [1] | [6]

Oc1ccc(C2CNCc3sccc32)cc1O (centres undefined)
inactive: [1] | [2] | [3] | [4] | [9] | [5] | [11] | [12] | [6]

CN(C)c1ccc(/C=C2\C(=O)Nc3ccccc32)cc1
active: [1] 10 µM | [2] 4.14 µM | [3] 1.2 µM | [4] 10.4 µM
inactive: [9]

NC(=O)C1=CN(C2OC(COP(=O)(O)OP(=O)(O)OC[C@H]3O[C@@H](n4cnc5c(N)ncnc54)[C@H](OP(=O)(O)O)[C@@H]3O)C(O)C2O)C=CC1 (some centres undefined)
inactive: [1] | [2] | [3] | [4] | [9] | [5] | [11] | [12] | [6]

CN1CCc2cccc3c2C1Cc1ccc(O)c(O)c1-3 (centres undefined)
inactive: [1] | [2] | [3] | [4] | [9] | [12] | [6]

Nc1ncnc2c1c(I)cn2[C@@H]1C[C@H](N)[C@@H](O)[C@H]1O
inactive: [1] | [3] | [6]
active: [7] 14.6 µM

CNC(=O)[C@H]1O[C@@H](n2cnc3c(NCc4ccc(N)cc4)ncnc32)[C@H](O)[C@@H]1O
inactive: [1] | [2] | [3] | [4] | [9] | [5] | [11] | [12] | [6]

CN1C2CCC1CC(OC(=O)C(O)c1ccccc1)C2 (centres undefined)
inactive: [1] | [2] | [3] | [4] | [9] | [5] | [11] | [12] | [6]

Nc1ccc([N+](=O)[O-])cc1O
inactive: [1] | [8] | [9]
active: [13] 1 nM

CN(C)C(N)=NCCC[C@H](N)C(=O)O
inactive: [1] | [2] | [3] | [4] | [9] | [5] | [11] | [12] | [6]

CC(C)ON([C@@H](C(=O)NO)C(C)C)S(=O)(=O)c1ccc(-c2ccccc2)cc1
inactive: [1] | [2] | [3] | [4] | [6]

Cc1ccc(S(=O)(=O)/C=C/C#N)cc1
inactive: [1] | [3] | [5] | [11] | [6]
active: [2] 9.27 µM | [4] 9.27 µM

N#C/C(=C\c1ccc(O)c(O)c1)C(=O)c1ccc(O)c(O)c1
inactive: [1] | [2] | [3] | [4] | [9] | [5] | [6]

Nc1nc(Cl)nc2c1ncn2[C@@H]1O[C@H](COP(=O)(O)OP(=O)(O)OP(=O)(O)O)[C@@H](O)[C@H]1O
inactive: [1] | [2] | [3] | [4] | [9] | [5] | [11] | [12]

N=C(N)SCCc1ccc(CCSC(=N)N)cc1
inactive: [1] | [2] | [3] | [4] | [6]

O=C1/C(=C/c2ccsc2)CC/C1=C\c1cccs1
inactive: [1] | [9] | [5]
active: [2] 1.47 µM | [3] 6.01 µM

N.N.O=C(O)C1(C(=O)O)CCC1.[Pt]
inactive: [1] | [2] | [3] | [4] | [6]

CC(C)NCC(O)COc1cccc2ccccc12 (centres undefined)
inactive: [1] | [3] | [4] | [9] | [5] | [11] | [12]

O=C(/C=C/c1ccc(O)c(O)c1)OCCc1ccccc1
inactive: [1] | [3] | [4] | [9] | [5] | [11] | [12] | [6]

O=P(O)(O)C(Cl)(Cl)P(=O)(O)O
inactive: [1] | [3] | [4] | [9] | [5] | [11] | [12] | [6]
